High-throughput results from PubChem BioAssay.
Compounds with a hit are over-represented: about 3% of the library has one in this group of screens.
Tau fluor counter: counter-screen for tau fibril formation inhibitors | tau K18 P301L Alexa594 fluorescence, heparin fibrillization | Potency, µM (top dose mostly 57.7 µM), without a hit: at the highest dose activity change, negative = decrease | 280,000 tested, 0.93% active | AID 1463; also: nearly all actives have a fitted effect of over 55% in size
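Human K18 P301L tau (15 uM unlabeled plus 0.24 uM Alexa 594-labeled, final) in 100 mM sodium acetate pH 7 was mixed with compound and 20 uM heparin and incubated 6 hr at 37 C.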
TR SRC2 fluor cs: alters Texas Red total fluorescence, flagging assay interference. 280,000 tested, 0.29% active. TRb/SRC2 Texas Red total fluorescence interference. Potency, µM (doses to about 106 µM), for inactives: at the top dose fluorescence change, negative = quenching; active = well fitted curve in either direction with a large enough effect; inconclusive = small, poorly fitted or top-dose-only effect
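Human TRb ligand-binding domain at 0.6 uM with 20 nM Texas Red SRC2 peptide in Tris buffer containing 1 uM T3 and 5% DMSO, incubated with compound 5 h at ambient temperature. Total fluorescence (555/632 nm) calculated as parallel + 2 × perpendicular.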
TRb SRC2 PPI: TRbeta-SRC2 interaction inhibition; P10828; TRbeta-SRC2 peptide binding, fluorescence polarization; receptor liganded with 1 µM T3; Potency, µM (highest dose often 106 µM), for the others: at the top dose activity change, negative = inhibition, usual class: inhibitors; 280,000 tested, 0.065% active; AID 1469;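 also: plate controls were bound peptide for no effect and peptide without receptor for full effect; nearly all actives have a fitted effect of over 50% in size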
Target sequence (P10828 whole entry, looked up): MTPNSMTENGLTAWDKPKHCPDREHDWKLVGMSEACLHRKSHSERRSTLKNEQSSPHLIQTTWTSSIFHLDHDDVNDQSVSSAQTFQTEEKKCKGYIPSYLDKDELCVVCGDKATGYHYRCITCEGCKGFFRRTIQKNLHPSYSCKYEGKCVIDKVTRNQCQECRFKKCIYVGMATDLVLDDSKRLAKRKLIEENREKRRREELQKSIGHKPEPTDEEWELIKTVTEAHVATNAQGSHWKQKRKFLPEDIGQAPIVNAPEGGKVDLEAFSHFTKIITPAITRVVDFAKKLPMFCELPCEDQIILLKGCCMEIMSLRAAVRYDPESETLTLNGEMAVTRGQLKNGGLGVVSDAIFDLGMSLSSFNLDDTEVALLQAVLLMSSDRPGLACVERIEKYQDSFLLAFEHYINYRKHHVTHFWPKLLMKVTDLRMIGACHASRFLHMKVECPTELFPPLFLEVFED
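Each compound concentration gave % activity, normalized to unbound and bound Texas Red SRC2 controls, from polarization read after 5 hr ambient incubation with T3-loaded human TRb LBD.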
Tau fibril FP: tau fibrillization inhibition (FP); 280,000 tested, 0.39% active; Potency, µM (titrated, usually from 57.7 µM), inactives show at the top dose activity, negative = inhibition, actives largely listed as inhibitors; K18 P301L tau heparin fibrillization, Alexa594 FP, 6 h; also: nearly all actives have a fitted effect of over 55% in size
Target sequence (P10636 561-689 P618L limits assumed): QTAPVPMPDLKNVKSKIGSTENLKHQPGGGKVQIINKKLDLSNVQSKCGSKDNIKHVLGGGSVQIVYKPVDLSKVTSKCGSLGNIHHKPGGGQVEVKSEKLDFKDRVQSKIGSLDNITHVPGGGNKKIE
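Read-out: fluorescence polarization of Alexa 594-labeled tau (0.24 uM), 555 nm excitation, 632 nm emission. Mixtures held 15 uM unlabeled K18 P301L, compound and 20 uM heparin, pH 7 acetate buffer, incubated 6 hr at 37 C.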
Tau ThT inhib: blocks human tau fibril formation measured by thioflavin T. P10636. recombinant tau K18 P301L (four-repeat tau fragment), heparin-induced fibrillization, ThT fluorescence. Potency, µM (highest dose often 57.4 µM), for inactives: top-dose activity, negative = inhibition, actives largely listed as inhibitors. 270,000 tested, 2.1% active; also: nearly all actives have a fitted effect of over 55% in size
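Heparin-induced (20 uM) aggregation of recombinant human K18 P301L tau, 15 uM unlabeled with 0.24 uM labeled, pH 7 acetate buffer, 6 hr at 37 C with compound. Fibrils quantified by 30 uM ThT fluorescence after 1 hr ambient incubation.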
Active calls of the source: *; ? = inconclusive; . = no result given; [ ] = another dose, or the depositor's remark. Unless noted, calls follow the shape of the dose curve; as a rule, active = well fitted curve in the direction sought with a large enough effect; inconclusive = small, poorly fitted or top-dose-only effect, or another doubt; inactive = no such curve, though single readings can be large; an effect the other way counts as inactive or inconclusive. Unless noted, % is scaled to controls: 0 for no effect and ±100 for the full control effect; potency is read from the fitted curve at half-maximal effect.

SMILES | Tau fluor counter | TR SRC2 fluor cs | TRb SRC2 PPI | Tau fibril FP | Tau ThT inhib
COc1ccc(CCNC(=O)Cn2c(-c3ccc(F)cc3)cc(C(C)=O)c2C)cc1OC | -1% | -27% | 3% | 2% | -3%
COc1cc2c3c(c1)c(N=NC(N)=S)c(O)n3C(C)(C)C=C2C | ? | -4% | -5% | 12% | ?
C=CCN1C(=O)/C(=c2\sc3nc(=O)c(Cc4ccccc4)nn3c2=O)c2ccccc21 | -23% | -6% | 1% | ? | 18µM*
COCCNC(=O)CCCn1c(=O)[nH]c2ccsc2c1=O | -12% | -3% | 5% | -14% | -5%
Cc1cc(C)c(C(CC(=O)c2cccs2)C(C#N)C#N)c(C)c1 (stereo unspecified) | -22% | 1% | -3% | -7% | 25µM*
Nc1nc(Nc2cccc(Cl)c2)nc(NCc2ccco2)c1[N+](=O)[O-] | ? | 1% | 1% | 28µM* | ?
C=C(C)COc1ccc(-c2[nH]ncc2-c2ccc(Br)cc2)c(O)c1 | 10µM*[quencher] | -4% | -5% | 28µM* | ?
CCCC(=O)Nc1sc2c(c1C(=O)OC)C(C(=O)OC)CC2 (stereo unspecified) | -5% | 2% | -14% | ? | -10%
Cc1nc(CC(=O)Nc2cc(Cl)ccc2C)cs1 | -5% | -1% | 3% | 4% | -5%
O=C(Cc1cnn(-c2ccccc2)c1)c1ccc(O)c(O)c1O | ? | 0% | -3% | ? | 14µM*
COCCCNC(=O)c1ccc(-n2c(-c3ccccc3)cc3c2CCC(C)C3)cc1 (stereo unspecified) | -23% | -5% | 7% | 13µM* | 15%
CC[C@H](C)[C@@H](NC(=O)O[C@H]1C(=O)c2cc(OC)ccc2O[C@@H]1c1ccc(OC)c(Br)c1)C(=O)OC | -19% | -2% | -11% | -6% | ?
C/C(=N/Nc1ccc(C(=O)O)cc1)c1ccc(O)c(O)c1O | -22% | -10% | -3% | ? | 11µM*
COc1ccc(OC(=O)c2nc(SCc3ccc(F)cc3)ncc2Cl)cc1 | -17% | -3% | -5% | -8% | ?
NCCC[C@@H](CC(=O)N[C@@H]1CCNC[C@H]1C(=O)N[C@H](CC(=O)N[C@@H](CCC(=O)O)CC(=O)O)Cc1c[nH]c2ccccc12)NC(=O)C[C@H](Cc1ccccc1)NC(=O)[C@@H]1CNCC[C@H]1N | -11% | -3% | 2% | 0% | -1%
Cc1ccc(CNC(=O)CCCCn2c(=O)c3ccccc3n(Cc3c(C)cc(C)cc3C)c2=O)cc1 | 1% | -1% | -1% | 5% | -3%
O=C(CNc1cccc2ccccc12)N/N=C/c1ccccn1 | ? | -3% | 1% | -1% | ?
CCN1C(=O)/C(=C/c2nc3ccccc3c(=O)[nH]2)c2ccccc21 | -4% | -1% | -7% | 2% | ?
COc1ccc(-c2cc(-c3ccccc3)nc(SCC(=O)Nc3nccs3)c2C#N)cc1 | -27% | 1% | 4% | ? | -1%
CCOc1ccc(-n2cc(-c3ccccc3)c3c(NC4CCCC4)ncnc32)cc1 | -6% | 0% | -7% | -4% | -14%
CCOC(=O)c1c(NC(=O)c2nc(S(C)(=O)=O)ncc2Cl)sc(C(C)=O)c1C | ? | 5% | -5% | ? | 22µM*
O=C(CSc1nnc(-c2ccc(Cl)cc2)o1)N1CCc2ccccc21 | 0% | 0% | -2% | -2% | -12%
Cc1ccc(C(=O)Nc2ccccc2)cc1S(=O)(=O)Nc1ccc(Br)cc1 | ? | 0% | 1% | 16µM* | 4%
COc1ccc(-n2nc3cc(C)c(N)c(Br)c3n2)cc1 | ? | -28% | ? | ? | 14µM*
COc1ccc(/C=C/C(=O)NC(=S)Nc2ccc(N3CCN(C(C)=O)CC3)cc2)cc1 | -15% | -1% | 1% | 0% | ?
SMILES | Tau fluor counter | TR SRC2 fluor cs | TRb SRC2 PPI | Tau fibril FP | Tau ThT inhib
CCCCN(CCCC)CCNC(=O)c1cn(C)c2ccc(S(=O)(=O)N3CCOCC3)cc2c1=O | -11% | -1% | 4% | -10% | -5%
CC(C)Oc1cc(NC(=O)CSCC(=O)Nc2cccc(C(F)(F)F)c2)c(Cl)cc1Cl | ? | -3% | -2% | 35µM* | -12%
CCOCCCn1c(SCC(=O)Nc2ccc(C(C)C)cc2)nc2c(sc3ccccc32)c1=O | -3% | -18% | 4% | -5% | 11%
Cc1c(C(=O)N2CCCC2)oc2c1-c1nn(CC(=O)NCc3cccc(Br)c3)cc1CC2 | -25% | 0% | 4% | -6% | ?
Cc1ccc(NC(=O)CN2C(=O)c3cccnc3Oc3ccc(Cl)cc32)cc1 | -22% | 18µM*[quencher] | -15% | ? | -15%
CSc1cccc(NC(=O)/C=C/c2cccc(Cl)c2)c1 | 13µM*[quencher] | -7% | 4% | ? | 19%
COC(=O)CC1=COC(O)C2C(CO)=CC[C@@H]12 (stereo partly specified) | -15%[11.6 µM] | 0%[11.2 µM] | 4%[11.2 µM] | 4%[11.6 µM] | -11%[11.5 µM]
CCN(CC)c1ccc(/C=N/NC(=O)c2ccccn2)cc1 | -29% | -2% | 9% | 0% | 10µM*
COc1cc(NC(=O)CN(C)S(=O)(=O)c2ccc3[nH]c4c(c3c2)CCCC4)cc(OC)c1OC | ? | -6% | 6% | 14% | -7%
COC(=O)N=Nc1c(O)n(Cc2ccccc2)c2ccccc12 | -14% | -2% | 2% | -11% | ?
Cc1nn(-c2ccccc2)c(Cl)c1/C=N/Nc1ccc(S(=O)(=O)Nc2ccccc2C(=O)O)cc1[N+](=O)[O-] | ? | ? | 10% | 13% | 8.9µM*
COc1cc([N+](=O)[O-])cc(/C=N/NC(=O)c2cc(C)nc3ccccc23)c1O | -22% | -4% | 3% | -8% | 14µM*
Cc1cc(C(=O)CSc2nnnn2-c2ccc(O)cc2)c(C)n1Cc1ccc2c(c1)OCO2 | 7.9µM*[quencher] | -2% | -8% | 11µM* | -17%
COC(=O)NC(/C(C(=O)OC)=C(\C)NCc1ccccc1)c1cccc(F)c1 (stereo unspecified) | -12%[11.6 µM] | -1%[11.2 µM] | 2%[11.2 µM] | 3%[11.6 µM] | -4%[11.5 µM]
CCN1C(=O)N/C(=C/c2ccc(C)o2)C1=O | -16% | 0% | -5% | ? | ?
COc1ccc(O)c(C2(O)C(=O)c3ccccc3C2=O)c1 | -2% | 0% | -5% | 3% | -1%
COC(=O)C1=C(CSc2nc3c(cc2C#N)CN(C)CC3)OC(N)=C(C#N)C1c1ccccc1F (stereo unspecified) | ? | -3% | -3% | ? | 18µM*
C/C(=N\Nc1cccc([N+](=O)[O-])c1)c1ccccc1O | 5µM*[quencher] | -1% | 9% | ? | ?
CSC1=NSC2=NC(=O)/C(=C/c3coc4ccccc4c3=O)C(=N)N12 | ? | ? | ? | ? | 18µM*
O=C(NCC(c1cccnc1)N1CCN(Cc2ccccc2)CC1)C(=O)Nc1cccc(F)c1 (stereo unspecified) | -26% | 0.25µM*[quencher] | -14% | -6% | ?
CCCC(=O)C1=C(c2ccc(C)c(C)c2)N(C(=O)CCC)n2c(CC)nnc2S1 | -18% | -1% | 4% | -9% | ?
CCCCCCCCCCCCC/C=C/[C@@H](O)[C@H](CO)NC(=O)CCCCC | . | ? | -1% | . | .
CC1=CC(C)(C)n2c(O)c(N=N)c3c(C)ccc1c32 | 2% | 0% | -4% | -1% | 11%
